Consider 115 molecules from PubChem BioAssay AID488890 (Southern Research Specialized Biocontainment Screening …, 2010).

For orientation: inhibition means the drop in the measured response relative to a control, in per cent.

SMILES strings stand for the structures. About 1,300 (0.41%) of roughly 320,000 compounds were called active. Inconclusive results (about 3%) are left out. The rule behind the calls is not given here. The list is a sample of the results. Entries with a potency or affinity are not part of this list.

This assay is described as follows: growth inhibition of non-replicating M. tuberculosis (AID 488890).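 Note: plate controls were DMSO cells for no effect and high antibiotic wells for full effect.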 To be noted: Mycobacterium tuberculosis non-replicating, at 25 µM, stronger effect = higher value.
Regarding `CC1=C(C(=O)c2ccccc2)C(c2ccc(N3CCOCC3)cc2)NC(=O)N1` (stereo not given), the inhibition amounted to 13.5%.
The same measure for `COc1ccc(OC)c(S(=O)(=O)N2CCCC(C(=O)N3CCOCC3)C2)c1` (stereo not given): -3.68%; for `CN1CCN(C(=S)NC(=O)/C=C/c2ccccc2Cl)CC1`: -10.3%.
For `Cc1nc(C(=O)NCC(=O)c2ccc(Cl)cc2)c(C(F)(F)F)o1`, the inhibition amounted to 75%.
Regarding `O=C(CCNC(=O)Cn1ccc2ccccc2c1=O)NCc1ccc(F)cc1Cl`, the inhibition was -3.09%.
`NC(=O)CCC(NS(=O)(=O)c1ccc(Cl)cc1)C(=O)NCc1ccc(Cl)cc1` (stereo not given): the inhibition was 0.33%.
Take `Cc1cccc(-n2c(-c3ccc(Br)o3)n[nH]c2=S)c1`: the inhibition was -15%.
On to `CCCCNCc1cc(Br)c(OCC(=O)NCc2ccccc2)c(OC)c1`, for which the inhibition is 68.2%.
As to `CCOc1cc(CNCCc2ccc(S(N)(=O)=O)cc2)cc(Cl)c1OCc1ccccc1`, the inhibition worked out at 73%.
Take `COc1cc(CNC2CCCC2)cc(Br)c1OCC(=O)Nc1ccccc1C`: the inhibition was found to be 45.5%.
With `COc1cc(CNC2CCCC2)cc(Cl)c1OCc1ccccc1F`, the inhibition amounted to 78.7%.
For `OCCNCc1ccc(OCc2ccc(Cl)cc2Cl)cc1`, the inhibition amounted to 61.3%.
The same measure for `COc1cc(CNC2CCCCCCC2)cc(Cl)c1OC`: 9.81%; for `CCOc1cccc(CNCCO)c1OCc1ccc(Cl)cc1Cl`: 42.6%; for `COc1cc(CNCc2ccccc2)cc(Cl)c1OC`: -13.6%.
The figure for `COc1ccc(-c2n[nH]c(=S)n2-c2ccc(C)cc2C)cc1` is -17.9%; for `Cc1ccc(S(=O)(=O)CCc2nnc(N)s2)cc1C` it is 4.5%.
The same measure for `Cc1oc(-c2ccccc2F)nc1CSCC(=O)NC1CC1`: -0.31%; for `Cc1c(CC(=O)O)c(=O)oc2c(C)c(OCc3ccccc3)ccc12`: -3.08%.
`CCN(CC(=O)Nc1cccc(C(C)=O)c1)S(=O)(=O)c1ccccc1`: the inhibition is -4.85%.
In the case of `O=C(c1cccnc1)N1CCN(S(=O)(=O)c2ccc3ccccc3c2)CC1`, the inhibition worked out at 9.44%.
Regarding `CC(NC(=O)CN1C(=O)NC2(CCCC2)C1=O)c1ccc2ccccc2c1` (stereo not given), the inhibition was 9.54%.
The same measure for `CCN1CCC(NCCc2ccc(F)cc2)CC1`: -11.9%; for `CN(C(=O)c1ccc2c(Cl)c3c(nc2c1)CCC3)c1ccccc1`: 32.3%.
Regarding `Cc1ccc(N(CC(=O)Nc2c(C)n(C)n(-c3ccccc3)c2=O)S(C)(=O)=O)c(C)c1`, the inhibition was -0.1%.
The figure for `O=P(O)(O)COc1ccccc1P(=O)(c1ccccc1)c1ccccc1` is -12.2%.
As for `Cc1noc(C)c1COC(=O)COc1ccc(C#N)cc1`, the inhibition came to 38.3%.
As to `Cc1noc(C)c1COC(=O)COc1cccc2c1OC(C)(C)C2`, the inhibition stood at 39.2%.
With `O=C(Nc1ccc(N2CCN(C(=O)c3ccco3)CC2)cc1)c1cccs1`, the inhibition came out at 38.8%.
In the case of `O=C(Nc1ccc(N2CCN(C(=O)c3cccs3)CC2)c(Cl)c1)c1ccco1`, the inhibition was 9.48%.
With `O=C(Nc1cccc(S(=O)(=O)N2CCCCCC2)c1)C1CCC1`, the inhibition was -14%.
As for `CCc1ccc(NC(=O)Nc2cccc(OC)c2)cc1`, the inhibition was 60.4%.
`COc1ccc(OCC(=O)NNC(=O)C(=O)Nc2ccc(C)cc2)cc1`: the inhibition amounted to 7.2%.
The same measure for `CCc1ccc(NC(=O)COc2cccc(-n3cnnn3)c2)cc1`: 23.8%.
The figure for `COc1ccc(OCC(=O)NNC(=O)C(=O)Nc2ccccc2)cc1` is 75.3%; for `COC(=O)c1ccc(NC(=O)c2cccc(OC)c2)cc1` it is 27.8%; for `COc1ccc(NC(=O)C(=O)NNC(=O)COc2ccc(OC)cc2)cc1` it is 6.66%.
The same measure for `CCCC(c1nnnn1Cc1ccco1)N1CCC(C(N)=O)CC1` (stereo not given): -17.6%.
Turning to `Cc1ccc(CN2CCSc3ccc(C(=O)NCc4ccccn4)cc32)cc1`, the inhibition was 29.8%.
Consider `CC(=O)Nc1cccc(NC(=O)c2cc(-c3cccnc3)nc3ccc(Cl)cc23)c1`, for which the inhibition was 14.7%.
For the molecule `CCc1ccc(N(CC(=O)NCc2ccco2)C(=O)CCC(=O)Nc2ccccn2)cc1`, the inhibition is -13.9%.
Consider `CCC(C)c1ccc(O)c(N)c1` (stereo not given), for which the inhibition worked out at 1.15%.
The same measure for `CCC(C)c1ccc(O)c(NC(=O)c2cccnc2)c1` (stereo not given): 5.33%.
Consider `CC(C)CN(C(=O)COC(=O)C1=COCCO1)c1c(N)n(Cc2ccccc2)c(=O)[nH]c1=O`, for which the inhibition is 0.83%.
With `O=C(CC1SC(N2CCOCC2)=NC1=O)Nc1cccc(C(F)(F)F)c1` (stereo not given), the inhibition was 9.06%.
The same measure for `COc1cccc(NC(=O)CCN2C(=O)c3ccc([N+](=O)[O-])cc3C2=O)c1`: -4.23%; for `C=CCN1C(=O)C(CC(=O)Nc2ccccc2)S/C1=N/c1nccs1` (stereo not given): -1.19%; for `Cc1cc(C)n(-c2nnc(C)c(=O)[nH]2)n1`: 1.82%.
On to `Cc1cc(=O)[nH]c(N2CCCC2)n1`, for which the inhibition was -4.14%.
As for `CCc1c(C)nc(SCc2cccnc2)[nH]c1=O`, the inhibition is -9.77%.
The figure for `Cc1nn(-c2cccc3cccnc23)c(=O)c2ccccc12` is 0.08%; for `O=C(Cc1ccc([N+](=O)[O-])cc1)N1CCCCCC1` it is 5.47%; for `O=C(c1ccc(Oc2ccc([N+](=O)[O-])cc2)cc1)N1CCCCCC1` it is 65.4%.
With `Cc1ccccc1NC(=O)c1cccc(S(=O)(=O)N2CCOCC2)c1`, the inhibition is -10.8%.
As to `OC(C#CCN1CCCC1)c1ccccc1` (stereo not given), the inhibition is -3.04%.
As to `c1csc(CN2CCOCC2)c1`, the inhibition is -3.64%.
Turning to `COc1cc(C(=S)N2CCN(C(c3ccccc3)c3ccccc3)CC2)cc(OC)c1O`, the inhibition came out at 12.6%.
As to `CCCc1cc(=O)oc2c(C)c(OCC(=O)N3CCC[C@@H]3C(=O)O)ccc12`, the inhibition was -11.2%.
For the molecule `CCOC(=O)/C(=N\Nc1cc(Cl)ccc1Cl)N1CCN(CC)CC1`, the inhibition is 46%.
`COc1ccc(CN2C(=O)C(O)(CC(=O)c3ccc4c(c3)OCO4)c3ccccc32)cc1OC` (stereo not given): the inhibition turned out to be 12.6%.
`Cc1[nH]c2ccccc2c1C(=O)NS(=O)(=O)Nc1ccc(F)cc1`: the inhibition is -2.71%.
Consider `COc1ccccc1Oc1ccc(NC(=O)Cc2ccccc2)cc1`, for which the inhibition turned out to be 19.6%.
`O=c1[nH][nH]c(=O)n1-c1ccccc1`: the inhibition was -3.31%.
Take `O=c1ccc(=O)n(-c2ccccc2)[nH]1`: the inhibition worked out at 20%.
For `CCOC(=O)c1cn(Cc2ccc(C)cc2)nn1`, the inhibition turned out to be 75.3%.
As to `CCOC(=O)c1cn(Cc2ccccc2)nn1`, the inhibition is 74.6%.
In the case of `CCc1nnc(NC(=O)CSc2nncc(=O)n2N)s1`, the inhibition is -12.3%.
On to `Cn1cnnc1SCCNS(=O)(=O)c1ccccc1`, for which the inhibition was found to be 2.23%.
Regarding `CCOC(=O)c1c(C)[nH]c(C(=O)OCC(=O)NCc2ccc(C)cc2)c1C`, the inhibition was -10.5%.
Regarding `C/C(CC(=O)Nc1ccc(N(C)C)cc1)=N\NC(=O)c1ccc(Cl)cc1`, the inhibition was 8%.
Turning to `C/C(CC(=O)Nc1ccc(N(C)C)cc1)=N\NC(=O)c1ccc(F)cc1`, the inhibition was determined as 8.75%.
The same measure for `Cc1cc(C)c(S(=O)(=O)NCC(=O)NCc2ccco2)c(C)c1`: 0.05%.
The same measure for `COC1C(C)=C(C)C(=O)N1Cc1ccccc1` (stereo not given): -5.86%.
As to `C/C(=N\O)c1ccc(Cl)cc1Cl`, the inhibition was determined as 1.76%.
Turning to `C/C(=N\O)c1cc(Cl)cc(Cl)c1O`, the inhibition worked out at 19%.
The figure for `CCCCC(=O)N=c1sc2cc(S(C)(=O)=O)ccc2n1C` is -0.02%; for `CS(=O)(=O)c1ccccc1-c1nnc(NC(=O)c2ccc3ncsc3c2)o1` it is 10.1%.
Turning to `O=C(Nc1nnc(-c2cccnc2)o1)c1ccccc1Cl`, the inhibition was 35.5%.
Take `O=C(Nc1nnc(-c2ccc(F)cc2)o1)c1cccc([N+](=O)[O-])c1`: the inhibition is -8.79%.
On to `COC(=O)c1ccc(C(=O)Nc2nnc(-c3cccnc3)o2)cc1`, for which the inhibition was 7.58%.
Regarding `O=C(Nc1ccc(F)cc1)c1cc(Cl)sc1Cl`, the inhibition is 70.7%.
The figure for `CS(=O)(=O)c1cccc(-c2nnc(NC(=O)c3ccc4ncsc4c3)o2)c1` is -2.94%.
Take `COc1cccc(C(=O)Nc2cccc(-c3nnc(-c4ccccc4)o3)c2)c1`: the inhibition is -7.83%.
Take `O=C(Nc1nnc(-c2ccccc2)o1)c1cc(Cl)sc1Cl`: the inhibition worked out at 9.95%.
For the molecule `O=C1CC(N2CCC(c3nc4ccccc4[nH]3)CC2)C(=O)N1c1cccc(F)c1` (stereo not given), the inhibition came to 20.2%.
On to `CCOC(=O)Cn1c(=NC(=O)CSC(C)=O)sc2cc(F)ccc21`, for which the inhibition stood at 30.8%.
`Cc1nc(OCc2c(C)noc2C)c2ccccc2n1`: the inhibition is -6.1%.
In the case of `Brc1ccc(-c2ccccc2)cc1`, the inhibition amounted to 27.1%.
For the molecule `Cc1ccc(OCC(=O)Nc2ccccc2C(=O)N2CCCC2)cc1`, the inhibition came to 1.03%.
With `Cc1nnsc1C(=O)Nc1ccc(Cl)cc1`, the inhibition was -9.77%.
In the case of `Cc1nnsc1S(=O)c1ccc(Cl)cc1` (stereo not given), the inhibition was -4.16%.
For `COc1ccc(-c2[nH]nc3oc(=O)cc(C)c23)cc1`, the inhibition was determined as 7.5%.
The figure for `Cc1cccc(-c2nc3cc([N+](=O)[O-])ccc3o2)c1` is 4.61%; for `Cc1nc2ncccn2c1-c1csc(Nc2cccc(C(=O)O)c2)n1` it is -13.4%.
Regarding `CC1CCC(NS(=O)(=O)c2cccc3nsnc23)CC1` (stereo not given), the inhibition turned out to be 0.44%.
The same measure for `CCCCOc1ccc(-c2nnn(CC(=O)Nc3ncc(CC(=O)OCC)s3)n2)cc1`: 78.8%; for `CCC(C(=O)O)n1nnc(-c2ccc(-c3ccc(OC)cc3)cc2)n1` (stereo not given): 28%.
Regarding `COc1cccc(C(=O)/C=C2\NCCc3cc(OC)c(OC)cc32)c1`, the inhibition was determined as 21.5%.
Regarding `CCN1CCN(C(=O)N(c2ccccc2)c2ccccc2)CC1`, the inhibition is -28.4%.
With `NC(=O)CC(NC(=O)Cc1cccc2ccccc12)c1ccc(NCCN2CCCCC2)c([N+](=O)[O-])c1` (stereo not given), the inhibition is 3.25%.
Turning to `OC1CCCN(CC(O)COC(c2ccc(F)cc2)c2ccc(F)cc2)C1` (stereo not given), the inhibition was -5%.
On to `OC(COC(c1ccc(F)cc1)c1ccc(F)cc1)CN1CCCC1` (stereo not given), for which the inhibition stood at 1.01%.
The figure for `CCOC(=O)C1(CCOc2ccccc2)CCN(Cc2ccc(O)c(Cl)c2)CC1` is 63.3%.
For `CN1CCN(NC(=O)c2ccc(Cl)c(S(=O)(=O)Nc3ccc(Cl)cc3)c2)CC1`, the inhibition is -0.68%.
With `CCCN(CC(=O)Nc1ccccc1C)C(=O)c1ccc(C(=O)c2ccccc2)cc1`, the inhibition came out at 18.4%.
For `COc1ccc(C(=O)N2CCNC(=O)C2CC(=O)Nc2cc(Cl)ccc2OC)cc1` (stereo not given), the inhibition amounted to 0.76%.
Turning to `O=C(Cc1ccc(-n2cccc2)cc1)NC1CCCCCC1`, the inhibition stood at 19.9%.
Take `CCOC(=O)Cn1cc(/C=C/[N+](=O)[O-])c2ccccc21`: the inhibition came to 72.6%.
In the case of `CCOC(=O)COc1ccccc1/C=N/O`, the inhibition amounted to 15%.
Regarding `CCC(=O)Nc1cccc(NC(=O)c2ccc(Br)cc2)c1`, the inhibition was 1.37%.
Regarding `COC(=O)c1cn(NC(=O)c2ccncc2)c(=O)c2ccccc12`, the inhibition stood at 14.3%.
On to `COC(=O)c1cn(NC(=O)c2cccnc2)c(=O)c2ccccc12`, for which the inhibition was -6.97%.
As for `CCCCCCCCCCC(=O)NNC(=O)c1c(O)c2ccccc2n(CC)c1=O`, the inhibition was -9.98%.
For `COc1cc(C(=O)NCc2ccc(F)cc2)cc(Cl)c1OC`, the inhibition was -11.2%.
On to `CCCCn1c(N)c(N(CCOC)C(=O)CCNC(=O)c2ccc(Cl)cc2)c(=O)[nH]c1=O`, for which the inhibition was -12.2%.
